From the supplement of paper PMC10849652
Targets with a hit are over-represented here; the source holds about 7,900 in all. About 0.6% of all pairs of compound and target were hits. A number with no mark means an inactive call.

Tests used:
Assay in all cases: log2 fold change, soluble protein after heating vs DMSO (PISA); higher = thermal stabilisation; K562 cells, 10 uM, 30 min; active = over 0.2 and 3.5 SD of the protein, either way, in both replicates (recomputed)
[1] = compound: CC[C@@H]1C(=O)N(C)c2cnc(Nc3ccc(C(=O)NC4CCN(C)CC4)cc3OC)nc2N1C1CCCC1
Method in brief: (§1)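 For each measurement, 10 μM compound was applied for 30 min to K562 cells at 2×10^6 cells/mL. Aliquots were heated for 3 min across 48°C-58°C, pooled, and extracted in PBS with 0.5% NP-40 at 4°C; the supernatant after 21,000xg for 90 min was soluble protein. This was quantified by TMTpro 16plex LC-MS/MS with channel sums equalised, and thermal stability was reported relative to control samples from duplicates, on a log2 fold-change scale.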

[2] = compound: CC[C@@H]1C(=O)N(C)c2cnc(Nc3ccc(C(=O)N[C@H]4CC[C@H](N5CCN(CC6CC6)CC5)CC4)cc3OC)nc2N1C(C)C [volasertib]
Method in brief: as §1

[3] = compound: CC[C@H](C)N1C=C(C2=C(C=C(C=C21)C3=CN=C(C=C3)N4CCNCC4)C(=O)NCC5=C(C=C(NC5=O)C)C)C
Method in brief: as §1

[4] = compound: CC[C@H](C)[C@@H](C(=O)N[C@@H]([C@@H](C)O)C(=O)N[C@@H](CC(C)C)C(=O)[C@]1(CO1)C)NC(=O)[C@H]([C@@H](C)CC)N(C)C(=O)C [epoxomicin]
Method in brief: as §1

[5] = compound: CCn1c(C(=O)N(C2CC2)C2CC2)cc2c3c(ncn3C)c(Nc3cc(C)n(C)n3)nc21
Method in brief: as §1

[6] = compound: CCn1cc(-c2ccnc3[nH]c(-c4cccc(CN(C)C)c4)cc23)c(-c2ccc(NC(=O)N(C)C)cc2)n1
Method in brief: as §1

[7] = compound: CN(C)CC(=O)Nc1ccc2[nH]c(=O)c3ccccc3c2c1
Method in brief: as §1

[8] = compound: CN(CCOC1=CC=C(C=C1)C[C@H]2C(=O)NC(=O)S2)C3=CC=CC=N3 (racemic) [rosiglitazone]
Method in brief: as §1

[9] = compound: CN1C2=C(C3=C1C(=O)N(N=C3)CC4=CC(=CC=C4)N)SC(=C2)S(=O)C
Method in brief: as §1

[10] = compound: CN1CCC(CNc2ccc3ncc(-c4cccc(OC(F)(F)F)c4)n3n2)CC1
Method in brief: as §1

[11] = compound: CN1CCN(CCOc2cc(OC3CCOCC3)c3c(Nc4c(Cl)ccc5c4OCO5)ncnc3c2)CC1 [saracatinib]
Method in brief: as §1

[12] = compound: CN1CCN(c2nc(C3=C(c4c[nH]c5ccccc45)C(=O)NC3=O)c3ccccc3n2)CC1 [sotrastaurin]
Method in brief: as §1

[13] = compound: CN1CC[C@H](c2c(O)cc(O)c3c(=O)cc(-c4ccccc4Cl)oc23)[C@H](O)C1 [alvocidib]
Method in brief: as §1

[14] = compound: CN1CCc2c(c3ccccc3n2Cc2ccc(C(=O)NO)cc2)C1 [Tubastatin A]
Method in brief: as §1

[15] = compound: CNC(=O)C1=CC=CC=C1NC2=NC(=NC=C2Cl)NC3=C(C=C(C=C3)N4CCOCC4)OC
Method in brief: as §1

[16] = compound: CNC(=O)c1ccc(Nc2ncc(C(F)(F)F)c(NCc3nccnc3N(C)S(C)(=O)=O)n2)cc1 [defactinib]
Method in brief: as §1

[17] = compound: CNCc1ccc(-c2[nH]c3cc(F)cc4c3c2CCNC4=O)cc1 [rucaparib]
Method in brief: as §1

[18] = compound: CNc1nc(-c2ccc3c(N)n[nH]c3c2)cc(N2C[C@@H](C(=O)NC3CCCCC3)CC[C@H]2C)n1
Method in brief: as §1

[19] = compound: COC(=O)N[C@@H](C)CNc1nccc(-c2cn(C(C)C)nc2-c2cc(Cl)cc(NS(C)(=O)=O)c2F)n1 [encorafenib]
Method in brief: as §1

[20] = compound: COC(=O)[C@H](CCSC)NC(=O)C1=C(C=C(C=C1)NC[C@H](CS)N)C2=CC=CC=C2
Method in brief: as §1

Chain of UniProt Q96T76 (Q96T76 whole entry, looked up): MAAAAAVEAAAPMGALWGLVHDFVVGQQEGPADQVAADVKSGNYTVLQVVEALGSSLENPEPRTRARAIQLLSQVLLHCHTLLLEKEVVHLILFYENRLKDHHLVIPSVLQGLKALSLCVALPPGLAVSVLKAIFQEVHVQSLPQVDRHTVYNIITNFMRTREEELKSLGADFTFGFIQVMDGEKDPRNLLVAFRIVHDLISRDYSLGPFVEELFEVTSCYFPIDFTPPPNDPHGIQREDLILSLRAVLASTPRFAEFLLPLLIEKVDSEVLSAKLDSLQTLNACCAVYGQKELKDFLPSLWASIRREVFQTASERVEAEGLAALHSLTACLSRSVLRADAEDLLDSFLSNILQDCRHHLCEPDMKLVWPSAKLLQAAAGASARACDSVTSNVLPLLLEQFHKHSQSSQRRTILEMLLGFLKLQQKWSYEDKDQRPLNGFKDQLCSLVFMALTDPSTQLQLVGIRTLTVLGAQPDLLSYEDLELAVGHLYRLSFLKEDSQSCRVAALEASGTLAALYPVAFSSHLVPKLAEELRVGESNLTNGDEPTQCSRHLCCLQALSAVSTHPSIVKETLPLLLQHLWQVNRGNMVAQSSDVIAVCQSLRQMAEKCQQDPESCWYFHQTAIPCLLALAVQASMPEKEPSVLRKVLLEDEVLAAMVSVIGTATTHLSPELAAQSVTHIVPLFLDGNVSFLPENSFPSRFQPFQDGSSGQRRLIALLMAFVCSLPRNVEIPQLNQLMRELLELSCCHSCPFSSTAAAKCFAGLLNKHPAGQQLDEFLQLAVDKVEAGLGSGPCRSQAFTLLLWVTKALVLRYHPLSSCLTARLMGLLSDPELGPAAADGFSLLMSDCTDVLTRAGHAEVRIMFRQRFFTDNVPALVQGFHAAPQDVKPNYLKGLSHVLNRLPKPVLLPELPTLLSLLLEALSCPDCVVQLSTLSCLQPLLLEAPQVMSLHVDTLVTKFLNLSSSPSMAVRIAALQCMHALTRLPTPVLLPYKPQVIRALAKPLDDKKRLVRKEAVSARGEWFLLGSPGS
Chain of UniProt P15559 (P15559 whole entry, looked up): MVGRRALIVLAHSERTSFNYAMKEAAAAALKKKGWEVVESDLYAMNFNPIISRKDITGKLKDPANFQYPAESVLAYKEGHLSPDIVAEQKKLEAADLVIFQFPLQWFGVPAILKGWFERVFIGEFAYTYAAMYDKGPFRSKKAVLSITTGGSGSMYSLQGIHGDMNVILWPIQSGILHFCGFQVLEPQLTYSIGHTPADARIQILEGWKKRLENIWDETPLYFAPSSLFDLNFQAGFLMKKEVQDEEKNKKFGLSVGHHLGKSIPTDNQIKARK
Chain of UniProt Q8TEM1 (Q8TEM1 whole entry, looked up): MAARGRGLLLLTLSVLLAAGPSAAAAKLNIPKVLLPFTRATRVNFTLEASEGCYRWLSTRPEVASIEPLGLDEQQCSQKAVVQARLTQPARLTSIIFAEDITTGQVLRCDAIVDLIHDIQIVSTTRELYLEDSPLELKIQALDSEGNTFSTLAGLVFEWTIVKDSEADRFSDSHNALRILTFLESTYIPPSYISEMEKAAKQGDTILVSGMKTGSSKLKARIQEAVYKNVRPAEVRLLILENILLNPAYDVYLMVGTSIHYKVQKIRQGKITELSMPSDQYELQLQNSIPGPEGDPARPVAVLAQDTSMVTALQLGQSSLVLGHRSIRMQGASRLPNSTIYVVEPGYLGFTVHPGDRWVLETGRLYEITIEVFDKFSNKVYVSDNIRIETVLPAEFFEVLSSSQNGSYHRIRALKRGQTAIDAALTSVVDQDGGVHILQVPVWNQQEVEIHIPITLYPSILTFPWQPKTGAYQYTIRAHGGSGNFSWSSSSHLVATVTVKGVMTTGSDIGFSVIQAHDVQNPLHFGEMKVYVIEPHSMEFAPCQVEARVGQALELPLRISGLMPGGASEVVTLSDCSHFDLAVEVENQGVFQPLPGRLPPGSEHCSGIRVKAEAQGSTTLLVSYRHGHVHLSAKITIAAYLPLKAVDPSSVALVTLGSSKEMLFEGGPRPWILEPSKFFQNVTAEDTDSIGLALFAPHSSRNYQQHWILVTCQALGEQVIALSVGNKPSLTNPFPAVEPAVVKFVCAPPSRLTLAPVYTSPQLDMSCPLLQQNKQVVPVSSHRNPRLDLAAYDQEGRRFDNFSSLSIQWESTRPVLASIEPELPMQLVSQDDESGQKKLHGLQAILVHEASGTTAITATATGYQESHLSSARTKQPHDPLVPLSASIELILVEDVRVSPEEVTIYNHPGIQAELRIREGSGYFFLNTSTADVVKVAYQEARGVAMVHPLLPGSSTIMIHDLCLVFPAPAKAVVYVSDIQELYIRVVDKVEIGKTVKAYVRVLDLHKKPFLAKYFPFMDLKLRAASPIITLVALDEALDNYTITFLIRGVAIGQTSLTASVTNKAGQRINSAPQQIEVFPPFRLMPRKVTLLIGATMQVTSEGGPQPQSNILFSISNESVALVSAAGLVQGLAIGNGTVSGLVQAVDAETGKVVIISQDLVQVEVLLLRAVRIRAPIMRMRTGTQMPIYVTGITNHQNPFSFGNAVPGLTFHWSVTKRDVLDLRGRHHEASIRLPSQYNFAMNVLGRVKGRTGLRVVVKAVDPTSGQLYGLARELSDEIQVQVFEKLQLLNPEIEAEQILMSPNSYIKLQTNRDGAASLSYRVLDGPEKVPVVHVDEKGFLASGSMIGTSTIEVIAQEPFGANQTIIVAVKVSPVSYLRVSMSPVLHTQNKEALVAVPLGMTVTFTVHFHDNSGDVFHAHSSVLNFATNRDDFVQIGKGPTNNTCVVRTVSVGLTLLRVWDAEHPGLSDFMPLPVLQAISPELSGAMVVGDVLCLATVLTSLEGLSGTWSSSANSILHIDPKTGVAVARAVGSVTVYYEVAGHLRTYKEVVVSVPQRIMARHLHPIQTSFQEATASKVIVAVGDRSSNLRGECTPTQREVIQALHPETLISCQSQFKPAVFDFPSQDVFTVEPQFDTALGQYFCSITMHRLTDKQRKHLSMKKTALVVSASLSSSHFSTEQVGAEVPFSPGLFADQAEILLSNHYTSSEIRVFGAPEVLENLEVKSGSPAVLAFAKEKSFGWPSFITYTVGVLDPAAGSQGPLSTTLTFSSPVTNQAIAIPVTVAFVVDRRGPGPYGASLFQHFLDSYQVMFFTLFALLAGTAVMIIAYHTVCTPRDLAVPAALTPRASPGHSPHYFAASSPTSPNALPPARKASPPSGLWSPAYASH
Chain of UniProt Q8WX92 (Q8WX92 whole entry, looked up): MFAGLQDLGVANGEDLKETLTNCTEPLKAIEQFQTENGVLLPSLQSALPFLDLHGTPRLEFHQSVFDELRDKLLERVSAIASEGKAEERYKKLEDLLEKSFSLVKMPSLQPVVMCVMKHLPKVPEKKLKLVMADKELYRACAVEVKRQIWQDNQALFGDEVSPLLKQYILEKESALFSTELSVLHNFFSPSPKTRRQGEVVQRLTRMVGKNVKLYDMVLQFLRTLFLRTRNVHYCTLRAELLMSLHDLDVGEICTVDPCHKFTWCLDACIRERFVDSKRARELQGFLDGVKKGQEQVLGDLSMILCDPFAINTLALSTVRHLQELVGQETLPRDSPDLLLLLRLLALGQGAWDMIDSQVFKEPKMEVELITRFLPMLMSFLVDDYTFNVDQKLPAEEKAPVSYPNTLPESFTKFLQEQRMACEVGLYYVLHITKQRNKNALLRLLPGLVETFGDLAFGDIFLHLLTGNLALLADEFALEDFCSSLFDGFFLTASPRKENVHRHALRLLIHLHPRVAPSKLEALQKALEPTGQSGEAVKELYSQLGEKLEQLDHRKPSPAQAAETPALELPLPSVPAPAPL
Chain of UniProt Q13153 (Q13153 whole entry, looked up): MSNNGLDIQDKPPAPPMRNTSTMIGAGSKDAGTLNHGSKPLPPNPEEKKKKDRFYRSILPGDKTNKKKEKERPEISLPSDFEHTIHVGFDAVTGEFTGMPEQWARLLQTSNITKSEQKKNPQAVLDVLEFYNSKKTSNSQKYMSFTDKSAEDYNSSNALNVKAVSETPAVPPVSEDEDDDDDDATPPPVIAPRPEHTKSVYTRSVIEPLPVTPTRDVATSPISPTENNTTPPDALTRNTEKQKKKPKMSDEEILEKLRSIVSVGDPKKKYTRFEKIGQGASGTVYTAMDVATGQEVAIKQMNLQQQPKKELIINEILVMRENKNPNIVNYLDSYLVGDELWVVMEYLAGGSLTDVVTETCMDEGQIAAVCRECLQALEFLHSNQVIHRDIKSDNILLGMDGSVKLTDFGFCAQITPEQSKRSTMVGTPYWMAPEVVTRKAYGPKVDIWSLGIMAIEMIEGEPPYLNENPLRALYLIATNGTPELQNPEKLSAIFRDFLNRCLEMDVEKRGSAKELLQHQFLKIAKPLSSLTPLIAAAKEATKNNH
Chain of UniProt P51948 (P51948 whole entry, looked up): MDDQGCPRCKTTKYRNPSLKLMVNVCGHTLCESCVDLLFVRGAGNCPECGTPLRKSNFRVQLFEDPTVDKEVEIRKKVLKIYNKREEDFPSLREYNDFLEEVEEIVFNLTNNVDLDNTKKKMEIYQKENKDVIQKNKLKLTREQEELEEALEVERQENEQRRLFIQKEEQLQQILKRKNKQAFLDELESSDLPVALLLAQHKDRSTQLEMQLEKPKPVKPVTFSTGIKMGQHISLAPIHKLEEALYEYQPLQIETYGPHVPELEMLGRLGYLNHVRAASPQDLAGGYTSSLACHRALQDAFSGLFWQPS
Chain of UniProt O00217 (O00217 whole entry, looked up): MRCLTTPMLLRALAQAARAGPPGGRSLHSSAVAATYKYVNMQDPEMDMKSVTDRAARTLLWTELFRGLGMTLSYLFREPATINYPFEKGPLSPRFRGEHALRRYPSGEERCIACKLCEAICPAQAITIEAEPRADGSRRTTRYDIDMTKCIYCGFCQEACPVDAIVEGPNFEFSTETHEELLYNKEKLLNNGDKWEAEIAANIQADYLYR
Chain of UniProt P84157 (P84157 whole entry, looked up): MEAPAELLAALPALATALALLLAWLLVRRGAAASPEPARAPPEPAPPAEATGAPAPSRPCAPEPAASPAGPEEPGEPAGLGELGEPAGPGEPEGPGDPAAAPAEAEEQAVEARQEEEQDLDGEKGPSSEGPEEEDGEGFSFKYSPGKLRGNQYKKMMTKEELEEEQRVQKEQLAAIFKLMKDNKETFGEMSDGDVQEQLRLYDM

Row | Target | log2 fold change [1] | log2 fold change [2] | log2 fold change [3] | log2 fold change [4] | log2 fold change [5] | log2 fold change [6] | log2 fold change [7] | log2 fold change [8] | log2 fold change [9] | log2 fold change [10] | log2 fold change [11] | log2 fold change [12] | log2 fold change [13] | log2 fold change [14] | log2 fold change [15] | log2 fold change [16] | log2 fold change [17] | log2 fold change [18] | log2 fold change [19] | log2 fold change [20]
1 | NMD3 (UniProt Q96D46) | 0.103 | 0.151 | -0.009 | 0.042 | -0.029 | -0.163 | 0.04 | 0.064 | -0.138 | 0.114 | 0.043 | 0.02 | -0.012 | 0.07 | 0.088 | 0.06 | -0.181 | 0.003 | 0.028 | -0.052
2 | NUP210 (UniProt Q8TEM1) | -0.001 | -0.12 | 0 | 0.03 | 0.002 | -0.053 | 0.03 | 0.03 | -0.026 | -0.348 (active) | 0.017 | -0.019 | -0.04 | -0.003 | -0.147 | -0.021 | -0.039 | -0.07 | 0.027 | -0.035
3 | NQO1 (UniProt P15559) | 0.011 | 0.057 | 0.276 (active) | 0.083 | 0.159 | -0.064 | -0.005 | 0.013 | 0.356 (active) | 0.046 | -0.076 | -0.002 | -0.108 | 0.027 | 0.161 | -0.038 | -0.077 | -0.008 | 0.005 | -0.022
4 | NDUFS8 (UniProt O00217) | -0.103 | -0.097 | -0.005 | 0.039 | -0.003 | -0.043 | 0 | 0.039 | -0.069 | -0.41 (active) | -0.011 | -0.061 | -0.081 | -0.04 | -0.037 | -0.009 | -0.093 | 0.017 | 0.059 | -0.026
5 | PAK1 isoform 2 (UniProt Q13153) | 0.032 | -0.022 | -0.024 | 0.046 | 0.043 | -0.122 | 0.064 | 0.016 | -0.062 | -0.031 | 0.074 | -0.015 | -0.026 | -0.098 | 0.009 | 0.039 | -0.082 | -0.009 | 0.033 | 0.048
6 | NOB1 (UniProt Q9ULX3) | -0.053 | -0.026 | 0.093 | -0.02 | -0.033 | 0.026 | -0.011 | 0.026 | 0.04 | -0.049 | -0.022 | -0.092 | 0 | 0.045 | -0.047 | -0.009 | 0.141 | 0.103 | 0.007 | 0
7 | NSMCE4A (UniProt Q9NXX6) | 0.069 | 0.053 | 0.103 | -0.02 | 0.112 | -0.251 | -0.13 | 0.057 | -0.33 | -0.009 | 0.109 | 0.015 | -0.003 | 0.05 | -0.112 | -0.086 | 0 | -0.114 | -0.064 | -0.002
8 | MINK1 (UniProt Q8N4C8) | -0.01 | -0.149 | 0.056 | -0.009 | -0.011 | -0.069 | -0.035 | 0.011 | -0.004 | -0.137 | -0.052 | -0.009 | -0.027 | -0.015 | -0.007 | -0.069 | -0.033 | -0.029 | 0.044 | 0.012
9 | NIBAN1 (UniProt Q9BZQ8) | -0.16 | -0.428 (active) | 0.073 | 0.066 | -0.039 | -0.085 | 0.022 | 0.055 | 0.04 | -0.208 | -0.051 | -0.086 | -0.037 | 0.004 | -0.013 | -0.111 | 0.08 | 0.013 | 0.144 | -0.017
10 | NOP53 (UniProt Q9NZM5) | 0.174 | 0.393 | -0.014 | -0.009 | -0.132 | 0.013 | -0.111 | -0.053 | 0.516 | 0.599 | -0.063 | -0.014 | 0.396 | 0.141 | -0.019 | 0.62 | 0.36 | 0.035 | 0.174 | -0.022
11 | MNAT1 (UniProt P51948) | 0.029 | -0.027 | -0.029 | -0.057 | -0.006 | 0.015 | 0.032 | -0.027 | -0.011 | 0.015 | -0.017 | 0 | -0.002 | 0.006 | 0.012 | -0.03 | -0.046 | -0.004 | -0.006 | -0.009
12 | NELFB isoform 2 (UniProt Q8WX92) | -0.176 | -0.68 (active) | 0.118 | 0.072 | -0.057 | -0.012 | 0.068 | 0.041 | -0.02 | -0.116 | -0.016 | -0.065 | -0.199 | 0.04 | -0.026 | -0.199 | -0.034 | -0.005 | 0.079 | -0.057
13 | MXRA7 (UniProt P84157) | 0.04 | 0.08 | -0.11 | -0.034 | 0.038 | -0.042 | 0.124 | 0.037 | -0.114 | 0.113 | 0.127 | 0.027 | 0.048 | -0.02 | 0.007 | -0.104 | -0.093 | -0.033 | 0.008 | -0.025
14 | NDUFA7 (UniProt O95182) | -0.19 | -0.109 | -0.023 | 0.052 | 0 | 0.011 | 0.01 | -0.02 | 0.027 | -0.324 (active) | -0.037 | 0.047 | -0.01 | -0.148 | -0.042 | 0 | 0.046 | -0.031 | -0.042 | -0.008
15 | MSH2 (UniProt P43246) | -0.103 | -0.173 | 0.039 | 0.066 | -0.034 | 0.036 | 0.059 | 0.046 | -0.019 | -0.067 | -0.006 | -0.072 | -0.111 | 0.041 | 0.065 | -0.153 | -0.06 | 0.031 | 0.062 | -0.037
16 | MMS19 isoform 8 (UniProt Q96T76) | -0.102 | -0.43 (active) | 0.075 | 0.013 | -0.009 | -0.052 | 0.11 | 0.076 | 0.051 | -0.085 | -0.013 | -0.156 | -0.115 | -0.071 | 0.003 | -0.127 | 0.052 | -0.003 | 0.099 | -0.008
